Bioassay records as filed in PubChem BioAssay.
This excerpt belongs to a sample that is enriched for hits.
KDM5B inh: Primary screen for KDM5B Histone Demethylases FDH-coupled qHTS; Potency, µM (highest dose often 57.7 µM), most hits filed as inhibitors; hit rate 2.6% among 220,000; Lysine-specific demethylase 5B (Homo sapiens), Q9UGL1; KDM5B demethylase, FDH-coupled NADH fluorescence (FDH is formaldehyde dehydrogenase); active = well fitted inhibition curve with a large enough effect; also: nearly all actives have a fitted effect of over 70% in size
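KDM5BΔAP (200 nM final) in 50 mM HEPES pH 7.5, 0.01% Tween-20 was preincubated 10 min at RT with compound over a concentration range. Substrate mix (H3K4me3 12.5 µM, α-KG 25 µM, Fe²⁺, ascorbate, NAD⁺, FDH) was added, and NADH fluorescence change over 30 min gave dose-response curves.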
Each line names hits and unclear results; the compound was inactive in the other large screens.

COCCCNC(=O)CCc1ncc(-c2c(F)cccc2F)o1	none
O=C(NC1CCCCC1)c1ccc2c(c1)sc1nc(-c3ccc(F)cc3)cn12	none
O=C(CNc1ccccc1C(=O)Nc1ccccc1)Nc1ccccc1C(=O)NC1CCCC1	none
NC(=O)c1ccc(-c2nnn(CC(=O)N3CCCC3c3ccc4c(c3)OCCO4)n2)cc1 (stereo not drawn)	none
COc1ccc(Cl)cc1Nc1nc(N)c(C(=O)c2ccc(C)cc2C)s1	none
c1ccc(OCc2nn3c(CN4CCOCC4)nnc3s2)cc1	none
c1csc(CNC2CCCCCCC2)c1	none
O=C(Nc1ccccc1Cl)N1CC(c2nnc(-c3ccncc3)o2)C2(CCOCC2)C1 (stereo not drawn)	none
O=C(c1ccccc1)N1Cc2ccccc2CC2(CCCCN2Cc2ccncc2)C1 (stereo not drawn)	none
CCc1cc(=O)n(Cc2cccnc2)c(N2CCOCC2)n1	none
CCCC(CCC)C(=O)NCc1nnnn1-c1ccc(OCC)cc1	none
CC(=O)c1cccc(Oc2ccc(C#N)c(C#N)c2)c1	none
O=C1c2cnc(-c3ccccc3C(F)(F)F)nc2OCCN1Cc1ccccc1	none
Cc1ccc(-c2cc3c(=O)n(CCNC(=O)c4ccc(N(C)C)cc4)ccn3n2)c(C)c1	KDM5B inh 28.2µM
COCc1ccc2c(c1)c(OC(C)(C)C(=O)N1CC(O)C1)nn2CCC(C)C	KDM5B inh 35µM
O=C(NCCc1ccccn1)C1c2ccccc2C(=O)N(Cc2ccccc2)C12CCCC2 (stereo not drawn)	none
CCn1nc(C)c(-c2nc(C3CCOC3)no2)c1C (stereo not drawn)	none
COCCn1c(CO)nnc1C1CC(NC(=O)c2cccc(C#N)c2)C1 (stereo not drawn)	none
Cn1c(=O)c2c(nc(NCc3ccccc3)n2CC(O)CO)n(C)c1=O (stereo not drawn)	none
CCOc1nccn2c(-c3ccc(CN4CCNC(=O)C4)cc3)cnc12	KDM5B inh 35.5µM
O=C(COc1ccccc1)N[C@H]1CO[C@H]2[C@@H]1OC[C@H]2OC(=O)Nc1cccc2ccccc12	none
Cc1cc(C(=O)N2CCN(c3ncccn3)CC2)c2c(C)nn(C)c2n1	none
C[C@]1(CO)[C@H]2Cc3sc(NC(=O)c4ccc(F)cc4)nc3[C@@H](CC(=O)O)[C@]2(C)CC[C@H]1O	none
Cc1ccc(NS(=O)(=O)c2ccc(NC(C)c3ccc(C)o3)c([N+](=O)[O-])c2)c(C)c1 (stereo not drawn)	none
COc1ccc(-n2nc3n(c2=O)CCN(C(=O)c2ccc(C(F)(F)F)cc2)C3)cc1	none
NNc1ccc(S(=O)(=O)O)cc1	none
COc1cc(-c2onc(C)c2C(=O)NCCC(c2ccccc2)c2ccccc2)cc(OC)c1OC	KDM5B inh 28.2µM
Clc1ccc(-c2ccc(CNCC3CCNCC3)o2)c(Cl)c1	none
CCc1ccc(NC(=O)N2CCC(CN3CCc4ccccc4C3)CC2)cc1	none
CCCc1noc(-c2ccn3c(CNC(=O)c4ccc(C)cc4C)nnc3c2)n1	none
COCCNC(=O)c1ccc2c(c1)N(Cc1ccc(C(F)(F)F)cc1)C(=O)c1ccccc1S2	none
C#CCNC(=O)c1cc(-c2ccc(Cl)nc2)nc2c1cnn2C	KDM5B inh 100µM
COC1CN(c2cccc(F)c2)C12CCN(CC1CCCCC1)CC2 (stereo not drawn)	none
CCN(CC)Cc1cnc2c(C(=O)N(C)Cc3csc(C)n3)cnn2c1	none
CC(C)Cc1nc2nccc(-c3cccs3)n2n1	KDM5B inh 25µM
C=CCNC(=O)c1ccccc1NC(=O)c1cccc(C#N)c1	none
O=C(NCCCCNC(=O)C(c1ccccc1)c1ccccc1)C(c1ccccc1)c1ccccc1	none
Cc1ccc(NC(=O)c2ncoc2-c2cccs2)cc1F	none
CCc1noc(-c2cccn3c(CNC(=O)c4cccc(C)c4)nnc23)n1	KDM5B inh 28µM
O=c1n(-c2cccc(Cl)c2)nc2n1CCN(Cc1cccc3ccccc13)C2	none
COc1ccccc1-c1cc(NC(=O)C(C)OCC2CC2)n[nH]1 (stereo not drawn)	none
COc1ccc(NC(=O)Cc2c[nH]c3ncc(-c4ccccc4)cc23)cc1	none
Cc1nn(Cc2ccc(Cl)cc2)c(C)c1NS(=O)(=O)c1c(C)nn(C(F)F)c1C	none
Cc1ccccc1-c1cc(-c2c(C)noc2C)c2cncn2c1	none
Cc1ccc(C)c(NC(=O)Cn2ccn3nc(-c4ccc(F)cc4)c(CO)c3c2=O)c1	KDM5B inh 18µM
C=CCO[C@@H]1C[C@H]2C(=O)Nc3ccc(-c4ccc(OC)cc4)cc3C(=O)N2C1	KDM5B inh 35µM
COc1ccc(C(=O)N2CCc3nc(C)nc(-c4ccc(OC)cc4)c3CC2)cc1	none
CCN(CC)S(=O)(=O)c1ccc(Cl)c(NC(=O)COC(=O)c2cc(=O)c3ccccc3o2)c1	none
COc1ccc(C2Cn3nnc(-c4nc(-c5cccc(Br)c5)no4)c3CO2)cc1 (stereo not drawn)	none
O=c1cc(-c2ccccn2)oc2c(NCc3ccccc3)nccc12	KDM5B inh 40µM
